# Assay results reported in PubChem BioAssay AID449762 (Southern Research Specialized Biocontainment Screening …, 2010).
# In all, about 330,000 compounds went through this assay and about 1,900 (0.58%) were called active. Not shown: some 4% with an inconclusive outcome. No stated cut-off is given here; in the data, inconclusive means inhibition above about 70% without an active follow-up result; inactive means below that. These entries were drawn from the full list. Potency and affinity values are given separately.
# Assay: M. tuberculosis growth inhibition, HTS (AID 449762);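 further: bacterial growth assessed after seven days of incubation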
# Conditions: M. tuberculosis H37Rv growth inhibition, 7H9 media; at 25 µM; stronger effect = higher value
row,Structure (SMILES),inhibition
1,COc1ccccc1OCCNC(=O)/C=C/c1ccc([N+](=O)[O-])cc1,2% (inactive)
2,Cn1c(=O)[nH]c(=O)c2c1nc(NCCCO)n2CCOc1ccccc1,-8.75% (inactive)
3,O=C(C1=COCCO1)N(Cc1nnc(-c2ccccc2Cl)o1)C1CC1,1.25% (inactive)
4,O=C(c1cc2ccccc2o1)N(Cc1nnc(-c2ccccc2Cl)o1)C1CC1,-0.85% (inactive)
5,CCOC(=O)N1CCN(C(=O)c2cc3ccc(OC)cc3[nH]2)CC1,-1.51% (inactive)
6,COc1ccc(C(=S)N2CCC(C(N)=O)CC2)cc1Br,-5.29% (inactive)
7,CC1CCCC(C)N1CC(O)COc1ccc(Cl)cc1 (stereo unspecified),-8.81% (inactive)
8,COc1cc(OC)c(C(=O)/C=C/c2ccc(OCc3ccccc3)c(OC)c2)c(OC)c1,55.4% (inactive)
9,COc1ccc(-c2cc(=Nc3ccc(C)cc3)c3ccccc3o2)cc1,18.3% (inactive)
10,CCOc1ccc(N=c2cc(-c3ccc(OC)cc3)oc3ccccc23)cc1,2.75% (inactive)
11,Nc1ccc(C(=O)OCCCc2nc3ccccc3[nH]2)cc1,2.21% (inactive)
12,Nc1ccc(C(=O)OCc2nc3cc4ccccc4cc3[nH]2)cc1,3.37% (inactive)
13,C/C=C(\C)CN1CCCC(CO)(Cc2ccccc2)C1 (stereo unspecified),12.6% (inactive)
14,Cc1nc(SCC(=O)N2CCNC2=O)c2ccccc2n1,0.14% (inactive)
15,CCCCCCNC(=O)C(C#N)c1nc2ccccc2nc1N1CCOCC1 (stereo unspecified),1% (inactive)
16,N#CC(C(=O)NCCc1ccccc1)c1nc2ccccc2nc1N1CCOCC1 (stereo unspecified),4.18% (inactive)
17,CCCc1cc(=O)[nH]c(SCC(=O)c2cc(C)n(C)c2C)n1,2.23% (inactive)
18,Cc1sc2c(c1C)CN(C(C)(C)C)CN2C(=O)c1ccccc1,-8.66% (inactive)
19,COc1ccc(CCNc2nc(N3CCOCC3)nc(N3CCOCC3)n2)cc1OC,-5.04% (inactive)
20,COc1ccc(N2CCN(c3nc(NCCc4ccc(OC)c(OC)c4)nc(OC)n3)CC2)cc1,-2.33% (inactive)
21,Cc1ccc(CNC(=O)CN(C)S(=O)(=O)c2cnc[nH]2)cc1,-4.45% (inactive)
22,Cc1cccc(C)c1NC(=O)COc1ccccc1C(=O)Nc1ccc(Br)cn1,3.17% (inactive)
23,O=C(NC(=S)Nc1ccccc1Cl)C1CC1,11.2% (inactive)
24,COc1cc(NC(=O)C2CCN(S(=O)(=O)c3cccc4nonc34)CC2)cc(OC)c1,2.95% (inactive)
25,CCOC(=O)CC(=O)CSc1ncnc2c1nnn2-c1ccc(F)cc1,-7.23% (inactive)
26,CCOC(=O)C(CC)Sc1ncnc2c1nnn2-c1ccc(F)cc1 (stereo unspecified),-6.34% (inactive)
